Assay outcomes: PubChem BioAssay, National Center for Advancing Translational Sciences (NCATS)
An excerpt weighted towards active compounds, which were near 2.7% of everything screened.
RXFP1 antagonist: qHTS Assay for Antagonists of the Relaxin Receptor RXFP1; Relaxin receptor 1 (Homo sapiens), Q9HBX9; HEK293-RXFP1, relaxin-stimulated cAMP HTRF, 30 min; stronger effect = lower value; activity change, negative = inhibition, % at 57.5 µM; 0.59% of 350,000 active; AID 1259400, 2018;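 active = activity change of -60% or lower, but not beyond a set lower limit; inconclusive = change between -60% and -40%, or beyond the set limit; inactive = change above -40%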
ClpP mod: qHTS Assay for Activators of ClpP | AID 651965, 2013 | purified B. subtilis ClpP, FRET peptide cleavage, 20 min | Potency, µM (highest dose often 57.5 µM) | ATP-dependent Clp protease proteolytic subunit (Bacillus subtilis (strain 168)), P80244 | 1.9% of 340,000 active; active = well fitted falling curve with a large enough effect; inconclusive = small, poorly fitted or top-dose-only effect; inactive = no such curve, though single readings can be large or run the other way; note: the source files actives as falling curves though it sought activators and does not explain the sign; nearly all actives have a fitted effect of over 65% in size
Target sequence (P80244 whole entry, looked up): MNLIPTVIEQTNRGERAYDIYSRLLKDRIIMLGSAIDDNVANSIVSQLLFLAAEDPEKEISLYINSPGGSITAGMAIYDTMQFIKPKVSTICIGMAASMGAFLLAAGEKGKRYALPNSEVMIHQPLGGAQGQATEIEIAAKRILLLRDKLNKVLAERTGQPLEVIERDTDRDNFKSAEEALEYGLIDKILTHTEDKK
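Buffer: 100 mM Tris/HCl pH8, 100 mM KCl, 0.05% low protease BSA, 2.5% glycerol, 0.01% Tween-20. ClpP 10 microg/mL final; 20 min RT; delta FRET normalized to ADEP and DMSO controls.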
gsp agonist: qHTS for Agonist of gsp, the Etiologic Mutation Responsible for Fibrous Dysplasia/McCune-Albright Syndrome: qHTS | AID 624287, 2012 | gsp mutant cells, cAMP HTRF, 30 min | 0.13% of 340,000 active | Potency, µM (highest dose often 76.9 µM), actives largely listed as activators; active = well fitted activation curve with a large enough effect; inconclusive = small, poorly fitted or top-dose-only effect, or another doubt; inactive = no such curve, though single readings can be large or run the other way; cell line not stated here;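 note: phosphodiesterase inhibitor Ro 20-1724 added with compounds to block cAMP breakdown; nearly all actives have a fitted effect of over 60% in size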
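Cells stably selected in G418 were plated at 2000/well, grown 16-24 hr, then given compounds in DMSO with the PDE inhibitor […] (300 uM solution added) for 30 min at 37C; cAMP was read by HTRF.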
RXFP1 ag: qHTS Assay for Agonists of the Relaxin Receptor RXFP1. HEK293T-RXFP1 cAMP TR-FRET, 30 min; response scale: percent of porcine relaxin response, buffer zero. 0.3% of 370,000 active. Potency, µM (highest dose often 57.5 µM), most hits filed as activators; active = well fitted activation curve with a large enough effect; inconclusive = small, poorly fitted or top-dose-only effect; note: nearly all actives have a fitted effect of over 60% in size
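Agonist response is measured as cAMP accumulation in an RXFP1-transfected HEK293T line under PDE4 inhibition. Values are scaled between buffer-only and 29 nM porcine relaxin, and EC50s come from standard Hill equation fits.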
Akt phos inh: HTS Assay for Inhibitors of Akt Phophorylation: Primary Screen. Neuro2A IGF-stimulated pAkt S473 HTRF, 20 min; stronger effect = lower value. activity change, % for hits at 50 µM. 0.32% of 360,000 active. AID 651550, 2012; in the data active = activity change below about -80%; inconclusive = mostly about -51% to -80%
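Neuro2A cells (4,500/well, DMEM with 0.5% FBS) were treated with compound at a single 50 µM final concentration, stimulated with 6 nM IGF for 20 min at 37 °C, and lysed. Phospho-Akt Ser473 was read by HTRF as 665/615 ratio ×10^4.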
gsp antag: qHTS for Antagonists of gsp, the Etiologic Mutation Responsible for Fibrous Dysplasia/McCune-Albright Syndrome: qHTS; gsp-mutant cells, cAMP HTRF, 30 min; 0.4% of 340,000 active; AID 624288, 2012; Potency, µM (top dose mostly 76.9 µM), actives largely listed as inhibitors; calls by dose curve; cell line not stated here;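 note: intracellular cAMP measured with PDE inhibitor Ro 20-1724 present during compound exposure; nearly all actives have a fitted effect of over 65% in size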
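HTRF cAMP measurement after 30 min RT detection following 30 min, 37C compound treatment alongside […] (added as 300 uM solution) in G418-selected cells seeded at 2000/well and grown 16–24 h.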
A number is an active result; [ ] = dose if it differs, or a comment.

COc1ccc(OC)c(NC(=O)CN2CCC(C(=O)c3ccc(C)cc3)CC2)c1 was read as RXFP1 antagonist inactive, ClpP mod inactive, gsp agonist inactive, RXFP1 ag inactive and gsp antag 28.2µM.
Screening CCS(=O)(=O)c1ccc(-c2csc(-c3ccccc3Cl)n2)c(Cl)c1Cl returned RXFP1 antagonist inactive, ClpP mod inactive, gsp agonist inconclusive, RXFP1 ag inactive, Akt phos inh -128% and gsp antag inactive.
For O=C(NCc1ccccn1)C1CCN(Cc2cnn(-c3ccccc3)c2-n2cccc2)CC1 the results were RXFP1 antagonist inactive, ClpP mod inactive, gsp agonist inactive, RXFP1 ag inactive and gsp antag inactive.
For CCOc1cccc(C2C(C(=O)c3ccc(C)o3)=C(O)C(=O)N2CCCn2ccnc2)c1 (configuration not stated) the results were RXFP1 antagonist inactive, gsp agonist inactive[15.4 µM], RXFP1 ag inactive, Akt phos inh inactive and gsp antag inactive.
`O=C1CSC(=S)N1N=Cc1cccc(OCc2ccccc2)c1` gave RXFP1 antagonist -95, ClpP mod inactive, gsp agonist inactive and Akt phos inh inactive.
`COc1ccc(OC)c(/C=C/C(=O)N(C)CC(=O)Nc2ccc(N3CCOCC3)cc2)c1` gave RXFP1 antagonist inactive, ClpP mod 28µM, gsp agonist inactive, RXFP1 ag inactive, Akt phos inh inactive and gsp antag inactive.
Screening Cc1ccc(NC(=O)Nc2nnc(-c3ccncc3)s2)cc1C returned RXFP1 antagonist inactive, ClpP mod inactive, gsp agonist inactive, RXFP1 ag inactive, Akt phos inh inactive and gsp antag 45µM.
Cc1ccc(-c2ccccc2C#N)cc1 was read as RXFP1 antagonist inactive.
For COc1cc(/C=C(/C#N)c2ccc(F)cc2)ccc1OCc1ccc(C(=O)O)o1 the results were RXFP1 antagonist inactive, ClpP mod inactive, gsp agonist inactive, RXFP1 ag inactive, Akt phos inh inactive and gsp antag 40µM.
COc1ccc(CC(=O)Nc2cc3oc4ccccc4c3cc2OC)cc1 was read as RXFP1 antagonist inactive, ClpP mod inactive, gsp agonist inactive, RXFP1 ag inactive, Akt phos inh inactive and gsp antag inconclusive.
For COc1ccc(/C=C/C(=O)Nc2nc(C)cc(C)n2)cc1OC the results were RXFP1 antagonist inactive, ClpP mod 35µM, gsp agonist inactive, RXFP1 ag inactive, Akt phos inh inactive and gsp antag inactive.
For CCOc1ccc(NC(=O)c2ccc(-c3ccccc3)s2)cc1 the results were RXFP1 antagonist inactive, ClpP mod inactive and RXFP1 ag inactive.
CN(C(=O)COc1ccccc1C(=O)NCCOc1ccccc1)c1ccccc1 was read as RXFP1 antagonist inactive, ClpP mod inactive, gsp agonist inactive, RXFP1 ag inactive, Akt phos inh inactive and gsp antag 35µM.
For CC1CCCCC1NC(=O)CCCCCn1c(=S)[nH]c2ccsc2c1=O (configuration not stated) the results were RXFP1 antagonist -73, ClpP mod inactive, gsp agonist inactive, RXFP1 ag inactive and gsp antag inactive.
`COc1cc(COc2ccc3c(C)c(Cc4ccccc4)c(=O)oc3c2)cc(OC)c1OC` gave RXFP1 antagonist inactive, ClpP mod inactive, gsp agonist inactive[15.4 µM], RXFP1 ag inactive, Akt phos inh inactive and gsp antag inactive.
For CN(CC(=O)Nc1ccccc1C(F)(F)F)C(=O)C1CC1 the results were RXFP1 antagonist inactive, ClpP mod inactive, gsp agonist inactive, RXFP1 ag inactive, Akt phos inh inactive and gsp antag inactive.
Screening CCOc1ccc(NS(=O)(=O)c2ccc(C(=O)N3CC(C)OC(C)C3)cc2)cc1 (configuration not stated) returned RXFP1 antagonist inactive, ClpP mod inactive, gsp agonist inactive, RXFP1 ag inactive, Akt phos inh inactive and gsp antag inactive.
COC(=O)c1ccc(NC(=O)Nc2ccc(F)cc2)cc1 was read as RXFP1 antagonist inactive, ClpP mod inactive, gsp agonist inconclusive, RXFP1 ag inactive and gsp antag inactive.
`CN(C)Cc1cc2ccccc2c2c1COC2` gave RXFP1 antagonist inactive, gsp agonist inactive, RXFP1 ag inactive, Akt phos inh inactive and gsp antag inactive.
CN(C)c1ccc(/C=C/c2ccnc3ccc(O)cc23)cc1 was read as ClpP mod inactive.
For Cc1ccc(Cl)cc1N1CCN(C(=O)COc2cc(=O)n(C)c3ccccc23)CC1 the results were ClpP mod inactive and RXFP1 ag inactive.
Screening Cc1cc(C(=O)COc2ccccc2C(N)=O)c(C)n1C1CC1 returned RXFP1 antagonist inactive, ClpP mod inactive, gsp agonist inactive, RXFP1 ag inactive, Akt phos inh inactive and gsp antag inactive.
For CC(C)(C)c1ccc(NC(=O)CSc2nnc(-c3n[nH]c4ccccc34)o2)cc1 the results were RXFP1 antagonist inactive, ClpP mod 31.6µM, gsp agonist inactive, RXFP1 ag inactive, Akt phos inh inactive and gsp antag inactive.
Screening C1=C(c2ccc(-c3ccccc3)cc2)Nc2ncnn2C1c1ccco1 (configuration not stated) returned RXFP1 antagonist inactive, ClpP mod 16µM, gsp agonist inconclusive, RXFP1 ag inactive, Akt phos inh inactive and gsp antag inactive.
Screening NS(=O)(=O)c1ccc(CCNc2ncnc3c2cnn3-c2cccc(Cl)c2)cc1 returned RXFP1 antagonist -84.4, ClpP mod inactive and RXFP1 ag inactive.
CCCCc1c(O)c2ccccc2[nH]c1=O was read as RXFP1 antagonist inactive, ClpP mod 25µM, gsp agonist inactive, RXFP1 ag inactive, Akt phos inh inactive and gsp antag inactive.
For COc1ccc2[nH]c(=O)c(CN(C)C(=O)C3CCCCC3)cc2c1 the results were RXFP1 antagonist inactive, ClpP mod 28µM, gsp agonist inactive, RXFP1 ag inactive, Akt phos inh inactive and gsp antag inactive.
Screening O=C(COc1ccccc1C(=O)Nc1ccccc1)Nc1ccccc1Cl returned ClpP mod inactive.
`COc1ccc(-c2cnc3c(NC(C)=O)cc(-c4ccc(C(=O)N5CCOCC5)cc4)cn23)cc1OC` gave ClpP mod inactive and Akt phos inh inactive.
